The campaign covered roughly 48,000 compounds. About 13,000 (27%) showed an effect of 50% or more. The list shows a part of the results.
test system: Wolbachia pipientis; assay: Anti-Wolbachia Cell-Based Screen; format: functional; parameters: scale not given: in the data most compounds retested in dose-response had high values; settings: 5 µM

O=C1N(Cc2ccccn2)C[C@H]2CN(S(=O)(=O)c3ccccc3)CCN12 was tested. Which “Percent Effect” value did it give?
Its value is -3.737%.

CC(C)=CCS(=O)(=O)Cc1noc(CC(C)C)n1 was tested. Which “Percent Effect” value did it give?
The value was -4.798%.

Which “Percent Effect” value does the source give for O=C1CCOCCN1Cc1ccc(C(F)(F)F)c(F)c1 here?
The value was -2.892%.

Which “Percent Effect” value does the source give for CN(CCc1cnn(C)c1)C(=O)C(c1ccccc1F)N(C)C (stereo not drawn) here?
Its value is -8.573%.

Which “Percent Effect” value does the source give for Cc1nc(-c2nnc[nH]2)sc1C(=O)N(Cc1cccnc1)C1CC1 here?
The value was 1.946%.

With CC(C)CCN1CC2(CCN(C(=O)C3(C)CCCCO3)CC2)OC1=O (stereo not drawn) as the compound, how does the “Percent Effect” value read?
The value was -6.368%.

For NC(=O)CCC1CCCN(c2ccc3ccc(F)cc3n2)C1 (stereo not drawn), which “Percent Effect” value is on record?
The value was 91.08%.

Which “Percent Effect” value does the source give for O=C(c1cnc(C2CC2)nc1)N1CCC(N2CCC(O)CC2)CC1 here?
Its value is -12.63%.

CCOCCCNC(=O)c1cn(CC)nc1C was tested. Which “Percent Effect” value did it give?
The value was 9.774%.

Which “Percent Effect” value does the source give for Cc1nc(CN(C)C2CCN(CCCOc3ccc(F)cc3)C2)no1 (stereo not drawn) here?
The value was 112.3%.

CCCN(CC1COc2ccccc2O1)C(=O)CCN1C(=O)CCC1=O (stereo not drawn) was tested. Which “Percent Effect” value did it give?
The value was 23.62%.

CC(C)c1nc(-c2cc(C(=O)NCCN(C)C)c3ccccn23)cs1.O=C(O)C(F)(F)F was tested. Which “Percent Effect” value did it give?
Its value is -4.099%.

With CN(C)C(=O)N1CCC2(CC1)NC(=O)c1ccccc12.Cl as the compound, how does the “Percent Effect” value read?
Its value is -7.31%.

With Cc1ccc2cc(C(=O)N3CCN(S(C)(=O)=O)CC3)[nH]c2c1 as the compound, how does the “Percent Effect” value read?
The value was -2.597%.

How did the “Percent Effect” value turn out when Cc1cc(C(=O)NC(C)c2nnn[nH]2)c2ccc(C)c(C)c2n1 (stereo not drawn) was run?
Its value is -4.141%.

Cn1cnc2c1CCN(Cc1ccc(C(=O)N3CCCC3)cc1)C2 was tested. Which “Percent Effect” value did it give?
Its value is 0.7019%.

For CN(Cc1cscn1)C1CCCN(c2cccnn2)C1 (stereo not drawn), which “Percent Effect” value is on record?
Its value is 95.91%.

For Cc1cnc(CN(Cc2ccccc2)CC(O)c2cccs2)cn1 (stereo not drawn), which “Percent Effect” value is on record?
Its value is -0.3476%.

How did the “Percent Effect” value turn out when O=C(Cc1cccc(F)c1F)NS(=O)(=O)c1ccc(Cl)cn1 was run?
Its value is 3.295%.

How did the “Percent Effect” value turn out when COCC1CN(C(=O)c2cccn2C)Cc2cnn(C)c21 (stereo not drawn) was run?
Its value is 3.786%.

CN(C1CCN(c2ccccn2)CC1)S(=O)(=O)c1cccc(F)c1 was tested. Which “Percent Effect” value did it give?
The value was 13.53%.

With COC1COC2(CCN(C(=O)c3cnc(C)cn3)CC2)C1 (stereo not drawn) as the compound, how does the “Percent Effect” value read?
Its value is 14.55%.

For Cl.Cn1ccnc1N1CCN(C(=O)Cc2ccc(Cl)cc2)CC1, which “Percent Effect” value is on record?
The value was 89.82%.

For COCCN(CCOC)C(=O)c1ccn(-c2ccc3ccccn23)n1, which “Percent Effect” value is on record?
The value was 3.271%.

With CCOC(CC)C(=O)NCc1ccnc(Oc2ccc(F)cc2)c1 (stereo not drawn) as the compound, how does the “Percent Effect” value read?
The value was -12.82%.

With CCOC(=O)c1ccc(CNC(=O)c2ccncc2Cl)o1 as the compound, how does the “Percent Effect” value read?
Its value is 1.896%.

For O=C(O)CCCc1ccc2c(c1)CC(=O)N2, which “Percent Effect” value is on record?
The value was -9.679%.

CCc1nnsc1C(=O)N1CCCN(Cc2cnn(CC)c2)CC1 was tested. Which “Percent Effect” value did it give?
The value was -1.096%.

O=C(Nc1cccc(C(F)F)c1)N[C@@H]1C=C[C@H](CO)C1 was tested. Which “Percent Effect” value did it give?
The value was -9.569%.

How did the “Percent Effect” value turn out when C[C@@H](NCc1cccc(Cl)c1)c1onc(-c2ccc(F)cc2)c1C(=O)O.Cl was run?
The value was -9.594%.

How did the “Percent Effect” value turn out when Cc1csc(CNC(=O)N2CCCC(c3nncn3C)C2)n1 (stereo not drawn) was run?
Its value is 102.5%.

Which “Percent Effect” value does the source give for CCC(C)N1Cc2c(C(=O)N3CCOCC3)nn(C)c2C1.O=C(O)C(F)(F)F (stereo not drawn) here?
Its value is 101.3%.

How did the “Percent Effect” value turn out when CC(C)c1ccc(C(O)CN2CCN(Cc3nccn3C)CC2)cc1 (stereo not drawn) was run?
The value was 94.53%.

With CCOCC1CN(C(=O)c2cccnc2)Cc2cnn(C)c21 (stereo not drawn) as the compound, how does the “Percent Effect” value read?
The value was 105%.

CC(C)c1cc(N2CCC[C@H](N)C2)n2nccc2n1 was tested. Which “Percent Effect” value did it give?
The value was 19.12%.

How did the “Percent Effect” value turn out when CC(C)COCCCNC(=O)NC(C)c1ccc(-n2cncn2)cc1 (stereo not drawn) was run?
Its value is -8.242%.

O=C(O)C1CCN(c2ccc(Sc3ccc(Br)cc3)nn2)CC1 was tested. Which “Percent Effect” value did it give?
Its value is -8.294%.

CN(c1cccnc1N1CCCC1)S(=O)(=O)c1cccs1 was tested. Which “Percent Effect” value did it give?
Its value is 3.267%.

With O=S(=O)(c1ccccc1)N1CCN(Cc2ccc(F)cc2Br)CC1 as the compound, how does the “Percent Effect” value read?
Its value is 23.46%.

For CN1CCCC1CNC(=O)CCCOc1ccc(F)cc1 (stereo not drawn), which “Percent Effect” value is on record?
The value was -3.981%.

Cc1nn(C)c(C)c1C1CCCN1C(=O)c1ccnc(N(C)C)c1 (stereo not drawn) was tested. Which “Percent Effect” value did it give?
The value was 114%.

For Cc1ccccc1C(CNc1ncnc2c1CCNC2)N(C)C (stereo not drawn), which “Percent Effect” value is on record?
The value was 84.04%.

Which “Percent Effect” value does the source give for Cc1noc(C(C)C)c1C(=O)NCCCN1CCC(C)CC1 here?
The value was 80.48%.

For COCCN1CCn2c(nc3cc(C(=O)NC(C)C)ccc32)C1, which “Percent Effect” value is on record?
Its value is 122.8%.

Which “Percent Effect” value does the source give for Cc1nc(C)n(CC2CCCN(Cc3noc(C)n3)C2)n1 (stereo not drawn) here?
The value was 96.94%.

Which “Percent Effect” value does the source give for COc1c(C(=O)N2CCC(CSc3ccccc3)C2)c(C)nn1C (stereo not drawn) here?
The value was 13.6%.

For CN(C)CCNCC1COCc2c(-c3ccnn3C)nnn2C1 (stereo not drawn), which “Percent Effect” value is on record?
The value was 97.42%.

Which “Percent Effect” value does the source give for O=C(COc1ccccc1)N1CCC[C@]2(C[C@H](OCC3CC3)CO2)C1 here?
The value was 5.425%.

CN(Cc1ccco1)[C@@H]1CN(Cc2cnn(C)c2)[C@@H]2CCCO[C@H]12.O=C(O)C(F)(F)F.O=C(O)C(F)(F)F was tested. Which “Percent Effect” value did it give?
The value was 12.06%.

Which “Percent Effect” value does the source give for COCc1nc(CNC2CCSCC2)no1 here?
Its value is -3.755%.

For O=C(c1cccc2c1OCO2)N1CCCC1c1noc(C2CC2)n1 (stereo not drawn), which “Percent Effect” value is on record?
The value was -8.169%.

Which “Percent Effect” value does the source give for O=C(O)C(F)(F)F.O=S(=O)(c1ccccc1)N1C[C@@H]2COC[C@]2(CN2CCOCC2)C1 here?
Its value is 14.04%.

With COC(=O)c1sccc1S(=O)(=O)N1CCC(Oc2cnccn2)CC1 as the compound, how does the “Percent Effect” value read?
Its value is 2.794%.

For CC(=O)NCCNC(=O)c1cnc(C(C)(C)C)s1, which “Percent Effect” value is on record?
The value was 109.1%.

For CCOCC(=O)N1CC[C@H]2OCC[C@@H](c3nnc(C)o3)[C@H]2C1, which “Percent Effect” value is on record?
Its value is 13.01%.

With CCOc1ccc(C(=O)N2CCCC(c3nccn3C)C2)cc1OCC (stereo not drawn) as the compound, how does the “Percent Effect” value read?
The value was 100.4%.

For CN(CCc1ccccn1)[C@@H]1CCN(c2cc(C(N)=O)ccn2)C[C@H]1O, which “Percent Effect” value is on record?
Its value is -0.6803%.

CCCc1nc(C)cc(N2CCC3(CCC(=O)N(CCO)C3)CC2)n1 was tested. Which “Percent Effect” value did it give?
Its value is 3.34%.

For Cc1nc(C2CCCN2C(=O)CCCn2cccn2)no1 (stereo not drawn), which “Percent Effect” value is on record?
Its value is 80.92%.

With CS(=O)(=O)NCCNC(=O)C1(c2cccc(Cl)c2)CC1 as the compound, how does the “Percent Effect” value read?
The value was 8.855%.

With CCCS(=O)(=O)N1CCC2(CC1)CC(N1CCCC1)c1ccccc12.O=C(O)C(F)(F)F (stereo not drawn) as the compound, how does the “Percent Effect” value read?
The value was 11.6%.

Which “Percent Effect” value does the source give for c1cnc(Nc2cc(CCC3CCNCC3)ccn2)cn1 here?
The value was 61.48%.

For CC(NC(=O)N(C)Cc1ccncc1)c1nncn1C (stereo not drawn), which “Percent Effect” value is on record?
The value was 2.48%.

Which “Percent Effect” value does the source give for CCc1cnc(N2CCCOC(CN3CCCC3)C2)nc1 (stereo not drawn) here?
The value was -1.454%.

With CC(C)N1CCC(c2nccnc2Nc2cnccn2)CC1 as the compound, how does the “Percent Effect” value read?
Its value is 128.3%.

How did the “Percent Effect” value turn out when COc1cc(C)c(NC(=O)CCn2cccc2)cc1OC was run?
Its value is 27.33%.

How did the “Percent Effect” value turn out when COC(=O)N1CCCC(C(=O)Nc2nc(C)c(SC)s2)C1 (stereo not drawn) was run?
Its value is -4.415%.

With Cc1ccc(C(=O)N2CCC(O)(CN3CCc4ccccc4C3)C2)s1 (stereo not drawn) as the compound, how does the “Percent Effect” value read?
Its value is 99.66%.

From ChEMBL document CHEMBL3988442, “University of Dundee, Small-Polar-MMV Screening Library” (2021)
